“And” between values parts separate entries of the source, which are not always exact repeats. Equal entries are not always repeated. The whole screen tested about 4,300 compounds, of which about 60 (1%) were called active. The list comes from a sample in which actives are over-represented; it also holds similar structures and randomly drawn compounds. Values without a mark were called inactive.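 The calls were made as follows: active = inhibition of labelled peptide binding to the formyl peptide receptor of at least 65%; inactive = the rest.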
What follows are molecules tested against fMet-Leu-Phe receptor (Homo sapiens) (UniProt P21462) (assay: small-molecule ligands of human FPR – U937-FPR cells, fMLFK-FITC, flow cytometry, primary screen (AID 362;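 as to inhibition: plate controls were buffer control wells for no effect and unlabeled fMLFF blocking peptide for full effect; higher means less cell fluorescence so more probe displaced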)). Conditions: fMLFK-FITC displacement; active compounds read high, concentration not given here.
Sequence of fMet-Leu-Phe receptor (Homo sapiens) (P21462 whole entry, looked up): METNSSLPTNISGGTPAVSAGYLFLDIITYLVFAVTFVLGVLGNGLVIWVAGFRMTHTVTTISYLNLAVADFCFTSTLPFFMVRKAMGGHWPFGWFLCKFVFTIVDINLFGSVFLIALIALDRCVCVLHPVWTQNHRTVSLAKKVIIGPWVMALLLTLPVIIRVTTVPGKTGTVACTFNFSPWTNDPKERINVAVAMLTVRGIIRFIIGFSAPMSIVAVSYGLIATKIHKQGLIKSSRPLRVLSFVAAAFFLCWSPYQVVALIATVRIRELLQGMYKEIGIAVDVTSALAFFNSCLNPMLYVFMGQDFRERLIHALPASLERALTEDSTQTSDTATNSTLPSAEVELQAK

Question: Which inhibition does the source give for `CCOC(=O)c1cnc2cc(Cl)c(OC)cc2c1NCCC1=CCCCC1` here?
Answer: 0.9%

Question: `CC(C)C1Nc2c(C(=O)O)cccc2C(Nc2ccccc2C(=O)O)C1(C)C` (stereo not given) was tested. Which inhibition did it give?
Answer: 65.1% (active) and 89.9% (active)

Question: `COc1cc(C2C(C(=O)OC3CCCCC3)=C(C)NC3=C2C(=O)CCC3)cc(Cl)c1O` (stereo not given) was tested. Which inhibition did it give?
Answer: 24.3%

Question: For `COc1ccc2c(=O)c(-c3ccccc3OC)c(C(F)(F)F)oc2c1`, which inhibition is on record?
Answer: inactive

Question: `CC(C)C(C(=O)O)N1C(=O)/C(=C2/C(=O)N(C)c3ccccc32)SC1=S` (stereo not given) was tested. Which inhibition did it give?
Answer: 94.4% (active)

Question: For `COCCOC(=O)C1=C(C)NC2=C(C(=O)C(C(=O)OC)C(C)C2)C1c1ccc(N(C)C)cc1` (stereo not given), which inhibition is on record?
Answer: 64%

Question: `CC1(C)CC(=O)C(C(c2cccc(OCc3ccccc3)c2)C2C(=O)CC(C)(C)CC2=O)C(=O)C1` was tested. Which inhibition did it give?
Answer: 91.9% (active)

Question: For `CCOC(=O)C1=C(C)NC2=C(C(=O)C(C(=O)OC)C(C)C2)C1c1ccccc1OC(C)C` (stereo not given), which inhibition is on record?
Answer: 10.1%

Question: With `CC(=O)Oc1ccc(C2Nc3c(C(=O)O)ccc([N+](=O)[O-])c3C3C=CCC32)cc1` (stereo not given) as the molecule, how does the inhibition read?
Answer: inactive

Question: With `CC(=O)N1CCc2cc(S(=O)(=O)NC(C(=O)Nc3ccccn3)C(C)C)ccc21` (stereo not given) as the molecule, how does the inhibition read?
Answer: inactive

Question: For `Cc1sc(NC(=O)C2CCCCC2C(=O)O)c(C(N)=O)c1-c1ccc(C(C)(C)C)cc1` (stereo not given), which inhibition is on record?
Answer: 70.2% (active)

Question: Which inhibition does the source give for `CC1(C)CC(=O)C(C(C2=C(O)CC(C)(C)CC2=O)c2cccc(O)c2O)C(=O)C1` (stereo not given) here?
Answer: 57%

Question: `COCCOC(=O)C1=C(C)NC2=C(C(=O)C(C(=O)OC)C(C)C2)C1c1cccc(O)c1` (stereo not given) was tested. Which inhibition did it give?
Answer: 4.6%

Question: With `COc1cc(C2C(C(=O)OC3CCCCCC3)=C(C)NC3=C2C(=O)CC(C)(C)C3)cc([N+](=O)[O-])c1O` (stereo not given) as the molecule, how does the inhibition read?
Answer: 59.7%

Question: `O=C(Nc1nccs1)c1cc(N2C(=O)C3C4CCC(C4)C3C2=O)ccc1Cl` (stereo not given) was tested. Which inhibition did it give?
Answer: inactive

Question: With `COc1cc(C2C(C(=O)OC3CCCC3)=C(C)NC3=C2C(=O)CC(c2ccc(Cl)cc2)C3)ccc1OC(C)=O` (stereo not given) as the molecule, how does the inhibition read?
Answer: 8.8%

Question: For `CC(C)C(C(=O)Nc1nccs1)N1C(=O)c2ccccc2C1=O` (stereo not given), which inhibition is on record?
Answer: 17.3%

Question: Which inhibition does the source give for `CC1(C)CC(=O)C2=C(C1)c1c(ccc3ccccc13)NC2c1cc([N+](=O)[O-])ccc1N1CCOCC1` (stereo not given) here?
Answer: 71.9% (active)

Question: For `O=C(O)c1cccc(N2C(=O)C3C4CCC(C4)C3C2=O)c1` (stereo not given), which inhibition is on record?
Answer: 31.6%

Question: `CCOc1ccc(CCNC(=O)c2cn(CC(C)C)c(=O)c3cc(OC)c(OC)cc23)cc1OCC` was tested. Which inhibition did it give?
Answer: inactive

Question: With `CCOC(=O)C(O)(c1ccc(N(CC)C(=O)c2cccc(F)c2)cc1)C(F)(F)F` (stereo not given) as the molecule, how does the inhibition read?
Answer: 27.9%

Question: `CCCCCC(=O)Oc1cccc(N2C(=O)C3C4CCC(C4)C3C2=O)c1` (stereo not given) was tested. Which inhibition did it give?
Answer: inactive

Question: How did the inhibition turn out when `CC1=C(C(=O)OC2CCCCC2)C(c2cccc(O)c2)C2=C(CC(C)(C)CC2=O)N1` (stereo not given) was run?
Answer: 20.5%

Question: For `CCOC(=O)c1c(NC(=O)C2C3CCC(C3=C(C)C)C2C(=O)O)sc2c1CCCCCCC2` (stereo not given), which inhibition is on record?
Answer: 95.1% (active)

Question: `O=C(C1CCCN(S(=O)(=O)c2ccccc2)C1)N1CCCCC1` (stereo not given) was tested. Which inhibition did it give?
Answer: 7.6%

Question: `CC(C)CC(C(=O)OCC(=O)c1ccc(Cl)cc1)N1C(=O)c2ccccc2C1=O` (stereo not given) was tested. Which inhibition did it give?
Answer: inactive

Question: `CNC(=O)C1CCC(CNS(=O)(=O)c2ccc(NC(C)=O)cc2)CC1` (stereo not given) was tested. Which inhibition did it give?
Answer: inactive

Question: How did the inhibition turn out when `CC1=C(C)C/S(=N\S(=O)(=O)c2ccccc2)N(S(=O)(=O)c2ccccc2)C1` (stereo not given) was run?
Answer: 103% (active)

Question: How did the inhibition turn out when `COc1ccc(C2/C(=C(/O)c3ccc(Cl)cc3)C(=O)C(=O)N2CC(C)C)c(OC)c1` (stereo not given) was run?
Answer: 31.1%

Question: For `CCCc1cc(-c2n[nH]c(C)c2-c2ccc(C(=O)OCC)o2)c(O)cc1O`, which inhibition is on record?
Answer: 10.6%

Question: Which inhibition does the source give for `CC1(C)C2([N+](=O)[O-])CN3CC1([N+](=O)[O-])CN(C2)C3C(O)C(O)C(O)C(O)CO` (stereo not given) here?
Answer: inactive

Question: `CCCc1cc2c(=O)c(-c3ccc(C(=O)OCC)o3)c(C(=O)OCC)oc2cc1OC` was tested. Which inhibition did it give?
Answer: 7.1%

Question: How did the inhibition turn out when `CCOc1ccccc1C1C2=C(CC(C)(C)CC2=O)Nc2nc(C(F)(F)F)nn21` (stereo not given) was run?
Answer: 14.1%

Question: With `CCc1cc(=O)oc2cc(OCC(=O)OC)c(Cl)cc12` as the molecule, how does the inhibition read?
Answer: inactive

Question: `CCOc1cc(C2C(C(=O)OC3CCCC3)=C(C)NC3=C2C(=O)C(C(=O)OC)C(C)C3)ccc1O` (stereo not given) was tested. Which inhibition did it give?
Answer: 15.5%

Question: For `CCOC(=O)c1c(-c2ccc(C)cc2C)csc1NC(=O)C1CCCCC1C(=O)O` (stereo not given), which inhibition is on record?
Answer: 94.2% (active)

Question: For `CC1(C)CC(=O)C2=C(C1)Nc1[nH]n(-c3ccccc3)c(=O)c1C2c1ccc(F)cc1` (stereo not given), which inhibition is on record?
Answer: 47.8%

Question: For `CCCCNC(=O)c1cn(CC(C)C)c(=O)c2c1c1ccccc1n2C`, which inhibition is on record?
Answer: inactive

Question: How did the inhibition turn out when `COc1ccc(N2C3=C(C(=O)CC(C)(C)C3)C(c3ccc(F)cc3)C3=C2CC(C)(C)CC3=O)c(OC)c1` was run?
Answer: inactive

Question: With `COc1ccc(OC)c(NC(=O)C(C(C)C)N2C(=O)c3ccccc3C2=O)c1` (stereo not given) as the molecule, how does the inhibition read?
Answer: 27.7%

— PubChem BioAssay AID362 (NMMLSC, 2006)
